Measured values taken from the supplement of paper PMC4206467.

test system: Perkinsus marinus PRA240; assay: ATP content (proliferation) relative to DMSO control; higher = more parasite growth (less inhibition); settings: 20 µM; 4 days
Protocol: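 Perkinsus marinus PRA240 trophozoites (2-5x10^6 cells/ml, 100 µl, 96-well) were exposed once to MMV Malaria Box compounds at 20 µM (0.1% DMSO) in triplicate. ATP content (ATPlite bioluminescence) was read at day 4 post-exposure and normalised to DMSO + cells control wells (100% activity). Compounds were identified by joining plate and well to the Malaria Box list.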

SMILES	ATP content
COc1ccc(C)c2sc(N(Cc3cccnc3)C(=O)c3ccc(C#N)cc3)nc12	87.4%
CCCCCCC(O)(c1ccc(F)cc1)C(CN1CCOCC1)c1ccccc1 (centres undefined)	127%
Cc1ccc(CSCc2ccc(C(=O)NC3CC3)o2)cc1	54.8%
Cc1ccc(-c2cc(C(=O)Nc3ccc(S(=O)(=O)N4CCCCC4)cc3)[nH]n2)c(O)c1	104%
COc1ccc(-c2cc3c(nn2)-c2ccccc2C3=O)cc1	32.7%
O=C(NC1CCCCC1)C(c1cccs1)N(CCc1ccccc1)C(=O)c1ccco1 (centres undefined)	101%
Clc1ccc2[nH]c3c(NCCCN4CCOCC4)ncnc3c2c1	163%
CCCN(CCC)CCCNC(=O)c1cc2c(-c3ccc(OC)c(OC)c3)nn(C)c2s1	80.3%
Cc1ccc(OCCCCCCNCCO)c(C)c1	164%
CC(C)(C)c1ccc(C2CC3=Nc4ccccc4N(C(=O)c4ccccc4Cl)C(c4ccc(F)cc4)C3=C(O)C2)cc1 (centres undefined)	129%
CCOc1cc(Br)c(C(C)NC(=O)c2cccc(OC)c2)cc1OCC (centres undefined)	115%
Cc1ccc(F)cc1NC(=O)c1cc(Cl)ccc1Nc1ccccc1	113%
CCCC(c1nnnn1C1CCCCC1)N1CCN(C(=O)c2ccco2)CC1 (centres undefined)	115%
CCCCCCn1c(=N)n(CC(O)COc2cccc(C)c2)c2ccccc21 (centres undefined)	96.7%
COc1cccc(C(=O)Nc2ccc(-c3nc4ccccc4[nH]3)cc2)c1	108%
O=C(Nc1ccc(Cl)cc1C(=O)Nc1ccncc1)c1ccc(Cl)cc1Cl	103%
COc1ccc(CNC2CCN(c3ccc(NC(=O)c4cccc(Cl)c4)cc3)CC2)cc1OC	102%
COc1cccc(NC(=O)Cn2c(C)c(C#N)c3ccccc32)c1	110%
Oc1ccccc1CN1CCC2(CCCN(Cc3ccccc3F)C2)C1 (centres undefined)	70.1%
